The source made the active and inactive calls. Rule for the calls: active = hit-call score of the fitted dose curve at least 0.9, where 1 is the maximum; inactive = score below 0.9.
What was measured:
[1] = APR_HepG2_CellCycleArrest_24hr: Apredica 24-hour HepG2 Assay for Cell Cycle Arrest (AID 2282905); details: imaging, actives raise or lower the signal;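 note: cell cycle arrest scored as ratio of 2N to 4N nuclear DNA content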
How it was run: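 HepG2 cells were exposed to compounds at 0.39–200 uM (ten concentrations, duplicate) in 0.5% v/v DMSO for 24 hr. After formaldehyde fixation and Triton permeabilization, Hoechst 33342-stained nuclei were imaged at 20x; DNA content was quantified, with bidirectional fitting against DMSO.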

[2] = APR_HepG2_NuclearSize_24hr: Apredica 24-hour HepG2 Assay for Nuclear Size (AID 2282907); details: high-content imaging, actives raise or lower the signal
How it was run: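 HepG2 human liver cells were exposed for 24 hr to compounds at 0.39–200 uM (ten concentrations, duplicate) in 0.5% v/v DMSO. They were then formaldehyde-fixed, Triton-permeabilized and Hoechst 33342-stained, and nuclear diameter was imaged at 20x. Bidirectional fits were made against DMSO.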

[3] = APR_HepG2_CellLoss_24hr: Apredica 24-hour HepG2 Assay for Cell Loss (AID 2282908); details: high-content imaging;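 for AC50: fit in both directions so a hit may be cell loss or gain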
How it was run: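 Compounds were tested at 0.39–200 uM in duplicate with 0.5% v/v DMSO final. Cells were then fixed in 3.7% formaldehyde, Hoechst 33342 nuclei were imaged at 20x by HCS, and cell number was fitted bidirectionally against DMSO.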

[4] = APR_HepG2_MicrotubuleCSK_24hr: Apredica 24-hour HepG2 Assay for Microtubule CSK Stabilty (AID 2282909); details: HepG2 microtubule cytoskeleton imaging, actives raise or lower the signal
How it was run: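 HepG2 cells exposed 24 h to compounds at 0.39–200 uM (duplicate, 0.5% v/v DMSO final), then fixed, permeabilized and immunostained for alpha-tubulin with Hoechst 33342. Cytoskeleton imaged at 20x; bidirectional fit versus DMSO baseline.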

[5] = APR_HepG2_MitoticArrest_24hr: Apredica 24-hour HepG2 Assay for Mitotic Arrest (AID 2282910); details: high-content imaging, actives raise or lower the signal
How it was run: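 HepG2 human liver cells were exposed to compounds at 0.39–200 uM (10 concentrations, duplicate) in 0.5% v/v DMSO for 24 hr, then fixed and immunostained for phospho-histone H3 with Hoechst 33342. Mitotic arrest came from HCS fluorescent imaging, fitted bidirectionally against DMSO.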

[6] = APR_HepG2_MitoMembPot_24hr: Apredica 24-hour HepG2 Assay for Mitochondrial Membrane Potential (AID 2282911); details: imaging, actives raise or lower the signal
How it was run: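 HepG2, 24 hr dosing, 10 concentrations 0.39–200 uM, 0.5% DMSO final. Live-cell MitoTracker Red CMXRos 250 nM 30 min, then 3.7% formaldehyde fix. HCS fluorescence imaging, 20x; bidirectional fit vs DMSO baseline.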

[7] = APR_HepG2_MitoMass_24hr: Apredica 24-hour HepG2 Assay for Mitochondrial Mass (AID 2282912); details: high-content imaging, actives raise or lower the signal
How it was run: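 Human HepG2 liver cells were exposed for 24 hr to compounds at 0.39–200 uM (duplicates, 0.5% v/v DMSO final). They were stained live with 250 nM MitoTracker Red CMXRos for 30 min, fixed in 3.7% formaldehyde, and imaged by HCS fluorescence; signals were fitted bidirectionally against DMSO.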

[8] = APR_HepG2_CellCycleArrest_72hr: Apredica 72-hour HepG2 Assay for Cell Cycle Arrest (AID 2282914); details: high-content imaging, actives raise or lower the signal
How it was run: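 HepG2, 72 hr exposure, 10-point 0.39–200 uM, duplicate, 0.5% DMSO final. Fix 3.7% formaldehyde 30 min RT, Triton X-100 0.5%, Hoechst 33342 2 ug/mL. ArrayScan 20x, six fields/well; DNA content per nucleus; bidirectional fit vs DMSO.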

[9] = APR_HepG2_CellLoss_72hr: Apredica 72-hour HepG2 Assay for Cell Loss (AID 2282915); details: high-content imaging
How it was run: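 HepG2 cells were exposed for 72 hr to compounds at 0.39–200 uM (ten concentrations, duplicate) in 0.5% v/v final DMSO. Nuclei were stained with Hoechst 33342 after 3.7% formaldehyde fixation, imaged at 20x, and counted; fits bidirectional versus DMSO.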

[10] = APR_HepG2_P-H2AX_72hr: Apredica 72-hour HepG2 Assay for H2AX Phosphorylation (AID 2282916); details: imaging, actives raise or lower the signal;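 note: phospho-histone H2A.x immunostain intensity per cell marking DNA damage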
How it was run: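 HepG2 human liver cells were exposed for 72 hr to compounds at 0.39–200 uM (10 concentrations, duplicate per plate) in 0.5% v/v DMSO. Fixed, permeabilized cells were immunolabeled for phospho-histone H2A.x with Hoechst 33342 and imaged by HCS fluorescence; bidirectional fit versus DMSO.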

[11] = APR_HepG2_MitoMembPot_72hr: Apredica 72-hour HepG2 Assay for Mitochondrial Membrane Potential (AID 2282917); details: imaging, actives raise or lower the signal
How it was run: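 HepG2 cells exposed 72 h to compounds at 0.39–200 uM (0.5% v/v DMSO, duplicates); MitoTracker Red CMXRos 250 nM loaded 30 min before 3.7% formaldehyde fixation, imaged by HCS fluorescence. Bidirectional fit versus DMSO.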

[12] = APR_HepG2_MitoticArrest_72hr: Apredica 72-hour HepG2 Assay for Mitotic Arrest (AID 2282918); details: high-content imaging, actives raise or lower the signal
How it was run: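 HepG2, 72 hr exposure, 0.39–200 uM in duplicate, 0.5% v/v DMSO final. Formaldehyde-fixed, Triton-permeabilized, anti-phospho-histone H3/FITC plus Hoechst. ArrayScan imaging at 20x; curves fit bidirectionally against DMSO baseline.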

[13] = APR_HepG2_MicrotubuleCSK_72hr: Apredica 72-hour HepG2 Assay for Microtubule CSK Stabilty (AID 2282919); details: HepG2 microtubule cytoskeleton, high-content imaging, actives raise or lower the signal
How it was run: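 HepG2 human liver cells were dosed for 72 h at ten concentrations from 0.39 to 200 uM in duplicate (0.5% v/v DMSO final). Fixed, permeabilized cells were immunostained for alpha-tubulin (Cy5) with a Hoechst counterstain and imaged at 20x.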

[14] = APR_HepG2_StressKinase_72hr: Apredica 72-hour HepG2 Assay for Stress Kinase (AID 2282921); details: HepG2 stress kinase (phospho-c-Jun) imaging, actives raise or lower the signal
How it was run: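 Cells were exposed for 72 h to ten concentrations (0.39–200 uM, duplicate) at 0.5% v/v DMSO final, then fixed with 3.7% formaldehyde, permeabilized and immunostained for phospho-c-Jun (Cy3 secondary) with Hoechst nuclear counterstain.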

[15] = APR_HepG2_StressKinase_24hr: Apredica 24-hour HepG2 Assay for Stress Kinase (AID 2282922); details: HepG2 stress kinase (phospho-c-Jun) imaging, actives raise or lower the signal
How it was run: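 HepG2 cells exposed 24 hr to compound at 0.39–200 uM (10 concentrations, duplicate), 0.5% v/v DMSO final. Fixed in 3.7% formaldehyde, permeabilized with Triton X-100, immunolabeled for phospho-c-Jun with Hoechst 33342; HCS fluorescence imaging, bidirectional fit versus DMSO.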

[16] = APR_HepG2_MitoMass_72hr: Apredica 72-hour HepG2 Assay for Mitochondrial Mass (AID 2282924); details: high-content imaging, actives raise or lower the signal;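 note: MitoTracker Red CMXRos stain intensity per cell imaged as mitochondrial mass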
How it was run: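 HepG2 cells were exposed for 72 hr to compounds at 0.39–200 uM (ten concentrations, duplicate, 0.5% v/v DMSO final). Live cells were stained with 250 nM MitoTracker Red CMXRos for 30 min, then fixed in 3.7% formaldehyde and imaged by HCS fluorescence.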

[17] = APR_HepG2_NuclearSize_72hr: Apredica 72-hour HepG2 Assay for Nuclear Size (AID 2282925); details: high-content imaging, actives raise or lower the signal
How it was run: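 HepG2 cells were exposed to compounds at ten concentrations from 0.39 to 200 uM (duplicate, 0.5% DMSO final) for 72 hr. After fixation in 3.7% formaldehyde, nuclei were stained with Hoechst 33342 (2 ug/mL) and imaged at 20x.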

[18] = APR_HepG2_p53Act_72hr: Apredica 72-hour HepG2 Assay for p53 Activation (AID 2282923); details: high-content imaging, actives raise or lower the signal;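 note: average cellular p53 protein immunofluorescence intensity in HepG2 cells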
How it was run: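 Cells were dosed for 72 hr with compounds at 0.39–200 uM in duplicate (final DMSO 0.5% v/v), then fixed in 3.7% formaldehyde, permeabilized with Triton X-100 and immunostained for p53 (Cy5) with Hoechst 33342 nuclear counterstain.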

[19] = APR_HepG2_P-H2AX_24hr: Apredica 24-hour HepG2 Assay for H2AX Phosphorylation (AID 2282920); details: high-content imaging, actives raise or lower the signal
How it was run: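 HCS fluorescence imaging of phospho-H2A.x immunostain (with Hoechst 33342 nuclear counterstain) in HepG2 after 24 hr compound exposure; 10 concentrations, 0.39–200 uM, duplicate wells, 0.5% v/v DMSO. Gain or loss of signal fitted relative to DMSO baseline.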

Measured: AC50

O=C(Nc1ccccc1)c1ccccc1I
active: [1] 49.7 µM | [9] 61.8 µM
not listed: [18] | [19]
inactive: all other assays above

Cc1cc(N=Nc2ccccc2C)ccc1N
inactive: [2] | [4] | [10] | [11] | [12] | [13] | [14] | [16]
active: [1] 100 µM | [3] 70 µM | [5] 87.6 µM | [6] 101 µM | [7] 121 µM | [8] 21.5 µM | [9] 43.1 µM | [15] 100 µM | [18] 2.34 µM | [17] 56.3 µM

CC(C)COC(=O)c1ccccc1C(=O)OCC(C)C
active: [1] 85.7 µM | [3] 87 µM | [6] 53.7 µM | [7] 108 µM | [8] 76.2 µM | [9] 63.2 µM | [11] 80 µM | [12] 67 µM | [19] 77.3 µM | [16] 84.7 µM
inactive: [2] | [4] | [5] | [10] | [13] | [14] | [15] | [17]

CC(C)(C)OOC(C)(C)CCC(C)(C)OOC(C)(C)C
active: [7] 56.5 µM | [8] 55.1 µM | [9] 56.1 µM | [11] 52.8 µM | [12] 54.8 µM
not listed: [19]
inactive: all other assays above
